# Test results from paper PMC9911399, “Two distinct binding modes provide the RNA-binding protein RbFox with extraordinary sequence specificity”.
# Numbering of substitutions follows the chain as printed; changes in the protein carry UniProt numbers. Whole data set: some 16,000 sequences, median “ka relative to ugcaugu” near 0.0091, cut for the highest 2% near 0.032. For the sample, the highest values were picked, then their nearest neighbours and some sequences at random.
# T1: RBFOX1 RRM (Homo sapiens, UniProt Q9NWB1 109-208)
# T1 sequence: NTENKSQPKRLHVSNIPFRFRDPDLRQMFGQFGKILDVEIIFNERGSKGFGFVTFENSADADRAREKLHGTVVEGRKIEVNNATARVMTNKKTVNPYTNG
# B1: CCUUGGG (DNA:RNA)
# RNA: GGGAGACCGGAAUUCAGAUUGUCCCCUUGGGUUAAAUCCCGUCGUAGCCACCA
# DNA 1: CAATCTGAATTCCGGTCTCCC
# DNA 2: TGGTGGCTACGACGGGATT
# B2: CGCCUAC (DNA:RNA)
# RNA: B1 RNA with C26G, U27C, U28C, G29U, G30A, G31C
# DNA 1: CAATCTGAATTCCGGTCTCCC
# DNA 2: TGGTGGCTACGACGGGATT
# B3: AUGAUGU (DNA:RNA)
# RNA: B1 RNA with C25A, C26U, U27G, U28A, G29U, G31U
# DNA 1: CAATCTGAATTCCGGTCTCCC
# DNA 2: TGGTGGCTACGACGGGATT
# B4: GCAUGAG (DNA:RNA)
# RNA: B1 RNA with C25G, U27A, G30A
# DNA 1: CAATCTGAATTCCGGTCTCCC
# DNA 2: TGGTGGCTACGACGGGATT
# B5: GCAUAAA (DNA:RNA)
# RNA: B1 RNA with C25G, U27A, G29A, G30A, G31A
# DNA 1: CAATCTGAATTCCGGTCTCCC
# DNA 2: TGGTGGCTACGACGGGATT
# B6: GCAUUGA (DNA:RNA)
# RNA: B1 RNA with C25G, U27A, G29U, G31A
# DNA 1: CAATCTGAATTCCGGTCTCCC
# DNA 2: TGGTGGCTACGACGGGATT
# B7: GUAUGAG (DNA:RNA)
# RNA: B1 RNA with C25G, C26U, U27A, G30A
# DNA 1: CAATCTGAATTCCGGTCTCCC
# DNA 2: TGGTGGCTACGACGGGATT
# B8: GCCAUGA (DNA:RNA)
# RNA: B1 RNA with C25G, U27C, U28A, G29U, G31A
# DNA 1: CAATCTGAATTCCGGTCTCCC
# DNA 2: TGGTGGCTACGACGGGATT
# B9: GCAUGUA (DNA:RNA)
# RNA: B1 RNA with C25G, U27A, G30U, G31A
# DNA 1: CAATCTGAATTCCGGTCTCCC
# DNA 2: TGGTGGCTACGACGGGATT
# B10: GGAUGAG (DNA:RNA)
# RNA: B1 RNA with C25G, C26G, U27A, G30A
# DNA 1: CAATCTGAATTCCGGTCTCCC
# DNA 2: TGGTGGCTACGACGGGATT
# B11: GCAUAUA (DNA:RNA)
# RNA: B1 RNA with C25G, U27A, G29A, G30U, G31A
# DNA 1: CAATCTGAATTCCGGTCTCCC
# DNA 2: TGGTGGCTACGACGGGATT
# B12: GCAUGAA (DNA:RNA)
# RNA: B1 RNA with C25G, U27A, G30A, G31A
# DNA 1: CAATCTGAATTCCGGTCTCCC
# DNA 2: TGGTGGCTACGACGGGATT
# B13: CGCAUGA (DNA:RNA)
# RNA: B1 RNA with C26G, U27C, U28A, G29U, G31A
# DNA 1: CAATCTGAATTCCGGTCTCCC
# DNA 2: TGGTGGCTACGACGGGATT
# B14: GUAUGUA (DNA:RNA)
# RNA: B1 RNA with C25G, C26U, U27A, G30U, G31A
# DNA 1: CAATCTGAATTCCGGTCTCCC
# DNA 2: TGGTGGCTACGACGGGATT
# B15: GCAUAGA (DNA:RNA)
# RNA: B1 RNA with C25G, U27A, G29A, G31A
# DNA 1: CAATCTGAATTCCGGTCTCCC
# DNA 2: TGGTGGCTACGACGGGATT
# Molecular target: T1, RBFOX1 RRM
# Assay: EMSA; HiTS-Eq, 1 nM pool, 10 min; buffer printed only for the single-RNA assays: 10 mM Tris pH 7.5, 150 mM NaCl, 3.4 mM EDTA, 0.001% NP-40, 30 C
# Conditions: tags: His6 N-terminal (pET28a); label: 5' 32P
# Method in brief: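 These values rest on relative association constants, computed from read-count changes of each RNA species versus the control reaction and normalised to the cognate motif. Reads came from free RNA recovered by 8% native PAGE after purified RbFox RRM (wild type or mutant) at increasing concentrations was equilibrated for 10 min in 50 µL with 1 nM of a 5′-radiolabelled pool with 7 randomized nucleotides and DNA-annealed flanks.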
row,Binder,binding signal
1,B1,0.00389 KA relative to UGCAUGU
2,B2,0.00556 KA relative to UGCAUGU
3,B3,0.0132 KA relative to UGCAUGU
4,B4,0.684 KA relative to UGCAUGU
5,B5,0.00438 KA relative to UGCAUGU
6,B6,0.0124 KA relative to UGCAUGU
7,B7,0.0141 KA relative to UGCAUGU
8,B8,0.0124 KA relative to UGCAUGU
9,B9,0.473 KA relative to UGCAUGU
10,B10,0.0205 KA relative to UGCAUGU
11,B11,0.0014 KA relative to UGCAUGU
12,B12,0.594 KA relative to UGCAUGU
13,B13,0.67 KA relative to UGCAUGU
14,B14,0.0125 KA relative to UGCAUGU
15,B15,0.0137 KA relative to UGCAUGU
